In PubChem BioAssay (EPA / NIEHS):
Results filed as inconclusive are left out. Calls of active or inactive are those of the source. How the source made its calls, unless noted: active means hit-call score of the fitted dose curve at least 0.9, where 1 is the maximum; inactive means score below 0.9.

What was measured:
[1] = molecular target: human Retinoid X Receptor beta (RXRb), RXRB (gene 6257) (UniProt P28702); test: ATG_RXRb_TRANS: Attagene TRANS-FACTORIAL HepG2 Assay for human Retinoid X Receptor beta (RXRb) (AID 2283013; active means hit-call score of the fitted dose curve at least 0.9, where 1 is the maximum)
Procedure, shortened: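 Read-out: reporter mRNA induction via RT-PCR plus capillary electrophoresis fluorescence, analysed as signal increase relative to DMSO. Cells were human HepG2, transiently transfected with GAL4-UAS reporter constructs and chimeric receptor-Gal4 fusions, dosed for 24 h.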

[2] = molecular target: human Thyroid Receptor alpha (THRa1), THRA (gene 7067) (UniProt P10827); test: ATG_THRa1_TRANS: Attagene TRANS-FACTORIAL HepG2 Assay for human Thyroid Receptor alpha (THRa1) (AID 2283014; active means hit-call score of the fitted dose curve at least 0.9, where 1 is the maximum)
Procedure, shortened: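 HepG2 cells transiently transfected with multiplexed GAL4-UAS reporter units for exogenous chimeric THRa1-Gal4; reporter mRNA measured 24 h after dosing by RT-PCR, 6-FAM labelling, HpaI digestion and capillary electrophoresis. Gain-of-signal fitted versus DMSO baseline.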

[3] = molecular target: human Vitamin D Receptor (VDR), VDR (gene 7421) (UniProt P11473); test: ATG_VDR_TRANS: Attagene TRANS-FACTORIAL HepG2 Assay for human Vitamin D Receptor (VDR) (AID 2283022; active means hit-call score of the fitted dose curve at least 0.9, where 1 is the maximum)
Procedure, shortened: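 HepG2 cells were transiently transfected with multiple GAL4-UAS reporter units, so signal reflects exogenous chimeric receptor-Gal4 activity. After 24 h compound exposure, reporter mRNA was measured by RT-PCR, fluorescent labelling and capillary electrophoresis, fitted for gain of signal versus DMSO.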

[4] = read-out: E-selectin (Homo sapiens) (UniProt P16581); test: BSK_3C_Eselectin: BioMAP Diversity Plus: 3C Assay for Eselectin Biomarker Activity (AID 2283015); details: primary human endothelial cells (HUVEC); actives raise or lower the signal
Procedure, shortened: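 Primary human umbilical vein endothelial cells (3C system) were dosed with chemical and cell-surface E-selectin measured by ELISA 24 h later. Bidirectional curve fitting used DMSO as negative control and baseline.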

[5] = read-out: Interleukin-1 alpha (IL1a), IL1A (gene 3552); test: BSK_BE3C_IL1a: BioMAP Diversity Plus: BE3C Assay for Interleukin-1 alpha (IL1a) Biomarker Activity (AID 2283016); details: primary human bronchial epithelial cells; actives raise or lower the signal
Procedure, shortened: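 ELISA read-out of IL-1a from human lung bronchial epithelial primary cells, 24 h post-dose. Gain or loss of signal fitted relative to DMSO negative control.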

[6] = read-out: Monocyte Chemoattractant Protein-1 (MCP1), CCL2 (gene 6347); test: BSK_3C_MCP1: BioMAP Diversity Plus: 3C Assay for Monocyte Chemoattractant Protein-1 (MCP1) Biomarker Activity (AID 2283017); details: primary human endothelial cells (HUVEC); actives raise or lower the signal
Procedure, shortened: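 Primary human umbilical vein endothelial cells (3C system) were exposed to test chemical for 24 h, after which MCP-1 was quantified by ELISA. Activity was fitted bidirectionally against DMSO as negative control and baseline.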

[7] = read-out: Monocyte Chemoattractant Protein-1 (MCP1), CCL2 (gene 6347); test: BSK_4H_MCP1: BioMAP Diversity Plus: 4H Assay for Monocyte Chemoattractant Protein-1 (MCP1) Biomarker Activity (AID 2283018); details: primary human endothelial cells (HUVEC); actives raise or lower the signal
Procedure, shortened: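 HUVEC primary cells, 24 h post-dose, MCP-1 by ELISA. Gain or loss of signal fitted bidirectionally vs DMSO baseline. Cytotoxicity: SRB stain (0.1% after 10% TCA fixation), read 560 nm, parallel cultures.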

[8] = read-out: Human Leukocyte Antigen - DR isotype (HLADR), HLA-DRA (gene 3122); test: BSK_3C_HLADR: BioMAP Diversity Plus: 3C Assay for Human Leukocyte Antigen - DR isotype (HLADR) Biomarker Activity (AID 2283019); details: primary human endothelial cells (HUVEC); actives raise or lower the signal
Procedure, shortened: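 Primary human umbilical vein endothelial cells (3C system) were dosed with compound and cell-surface HLA-DR was quantified by ELISA at 24 h. Activity was fitted bidirectionally against DMSO as negative control and baseline.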

[9] = read-out: Interleukin-8 (IL8), CXCL8 (gene 3576); test: BSK_3C_IL8: BioMAP Diversity Plus: 3C Assay for Interleukin-8 (IL8) Biomarker Activity (AID 2283020); details: primary human endothelial cells (HUVEC); actives raise or lower the signal
Procedure, shortened: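 HUVEC, 3C stimulation; 24 h compound exposure; IL-8 read by ELISA; gain or loss of signal fitted relative to DMSO control.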

[10] = read-out: Monokine induced gamma interferon (MIG), CXCL9 (gene 4283); test: BSK_3C_MIG: BioMAP Diversity Plus: 3C Assay for Monokine induced gamma interferon (MIG) Biomarker Activity (AID 2283021); details: primary human endothelial cells (HUVEC); actives raise or lower the signal;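 on AC50: MIG protein level measured by immunoassay in the treated endothelial cultures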
Procedure, shortened: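 HUVEC, 3C system; 24 h chemical exposure; MIG by ELISA; bidirectional fit vs DMSO baseline.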

[11] = BSK_3C_SRB: Viability Assessment in the BioMAP Diversity Plus: 3C Assay (AID 2283023); details: primary human endothelial cells (HUVEC);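 further: fitted both ways against DMSO so a hit may be signal rise or drop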
Procedure, shortened: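 Primary human umbilical vein endothelial cells in the 3C system were read 24 h after compound dosing. Total protein was stained with 0.1% sulforhodamine B after 10% TCA fixation and read at 560 nm, with bidirectional fitting against DMSO as baseline.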

[12] = BSK_3C_Vis: BioMAP Diversity Plus: 3C Assay for Morphology Visualization (AID 2283025); details: primary human endothelial cells (HUVEC);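 further: fitted both ways so gain or loss versus DMSO counts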;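 on AC50: light microscopy image of cell morphology used as background control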
Procedure, shortened: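 HUVEC, 3C system; light microscopy of morphology at 24 h post-dose. Bidirectional fit vs DMSO baseline. Secondary readout, background-control function.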

[13] = read-out: Pselectin, SELP (gene 6403); test: BSK_4H_Pselectin: BioMAP Diversity Plus: 4H Assay for Pselectin Biomarker Activity (AID 2283026); details: primary human endothelial cells (HUVEC); actives raise or lower the signal
Procedure, shortened: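 HUVEC, 24 h chemical exposure; P-selectin read by ELISA. Bidirectional curve fit vs DMSO baseline; gain or loss of signal scored.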

[14] = BSK_4H_SRB: Viability Assessment in the BioMAP Diversity Plus: 4H Assay (AID 2283027); details: primary human endothelial cells (HUVEC);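 further: cells exposed to compound for 24 h before staining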;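 on AC50: curves fitted both ways versus DMSO so AC50 may be loss or gain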
Procedure, shortened: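 Cytotoxicity read-out in primary human endothelial cells: after 24 h compound exposure, cells were TCA-fixed (10%), stained with 0.1% SRB and absorbance taken at 560 nm. Values fitted in both directions relative to DMSO.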

[15] = BSK_BE3C_SRB: Viability Assessment in the BioMAP Diversity Plus: BE3C Assay (AID 2283028); details: primary human bronchial epithelial cells;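 on AC50: fitted both ways so AC50 may mark signal gain or loss versus DMSO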
Procedure, shortened: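 Human primary bronchial epithelial cells were exposed to test chemicals for 24 h. Total protein in parallel cultures was then measured by staining with 0.1% sulforhodamine B after 10% TCA fixation, with absorbance read at 560 nm. Activity was fitted bidirectionally against DMSO.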

[16] = read-out: Thrombomodulin, THBD (gene 7056); test: BSK_3C_Thrombomodulin: BioMAP Diversity Plus: 3C Assay for Thrombomodulin Biomarker Activity (AID 2283029); details: primary human endothelial cells (HUVEC); actives raise or lower the signal
Procedure, shortened: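 HUVEC, 3C conditions; compound 24 h; thrombomodulin by ELISA; bidirectional curve fit vs DMSO baseline; parallel SRB total-protein staining for cytotoxicity.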

[17] = read-out: Urokinase-type plasminogen activator receptor (uPAR), PLAUR (gene 5329); test: BSK_4H_uPAR: BioMAP Diversity Plus: 4H Assay for Urokinase-type plasminogen activator receptor (uPAR) Biomarker Activity (AID 2283030); details: primary human endothelial cells (HUVEC); actives raise or lower the signal
Procedure, shortened: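 Primary human umbilical vein endothelial cells were exposed to chemical for 24 h before cell-surface uPAR was quantified by ELISA. Activity was fitted bidirectionally against the DMSO negative control baseline.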

[18] = read-out: Matrix Metallopeptidase 1 (MMP1), MMP1 (gene 4312); test: BSK_BE3C_MMP1: BioMAP Diversity Plus: BE3C Assay for Matrix Metallopeptidase 1 (MMP1) Biomarker Activity (AID 2283024); details: primary human bronchial epithelial cells; actives raise or lower the signal
Procedure, shortened: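 ELISA read-out of MMP1 in human lung bronchial epithelial primary cultures, 24 h post-dose; bidirectional curve fit vs DMSO baseline, gain or loss of signal scored.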

[19] = molecular target: Retinoic acid receptor RXR-alpha (Homo sapiens) (UniProt P19793); test: ATG_RXRa_TRANS: Attagene TRANS-FACTORIAL HepG2 Assay for human Retinoid X Receptor alpha (RXRa) (AID 2283012; active means hit-call score of the fitted dose curve at least 0.9, where 1 is the maximum)
Procedure, shortened: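 Read-out: fluorescent reporter-transcript fragments quantified by capillary electrophoresis after RT-PCR. Transiently transfected HepG2 cells carrying GAL4-UAS reporters and NR-GAL4 chimeras were exposed to chemical for 24 h; activity scored as increase over DMSO.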

Measured: AC50

human Thyroid Receptor alpha (THRa1), THRA (gene 7067), sequence (P10827 whole entry, looked up, the tested form may be a part): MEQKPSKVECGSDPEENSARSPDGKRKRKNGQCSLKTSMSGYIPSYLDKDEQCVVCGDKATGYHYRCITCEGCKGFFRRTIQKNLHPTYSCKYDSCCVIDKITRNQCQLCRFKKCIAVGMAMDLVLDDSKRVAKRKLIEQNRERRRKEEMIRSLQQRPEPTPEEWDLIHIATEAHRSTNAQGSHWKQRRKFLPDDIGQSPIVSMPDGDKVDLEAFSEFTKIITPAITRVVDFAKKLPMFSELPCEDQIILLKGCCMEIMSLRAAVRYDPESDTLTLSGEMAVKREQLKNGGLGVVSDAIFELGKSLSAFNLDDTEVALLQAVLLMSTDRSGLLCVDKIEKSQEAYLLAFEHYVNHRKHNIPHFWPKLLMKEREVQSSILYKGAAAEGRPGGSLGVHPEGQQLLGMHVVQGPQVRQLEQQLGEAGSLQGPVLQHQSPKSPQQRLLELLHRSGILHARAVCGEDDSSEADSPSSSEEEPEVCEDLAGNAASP
Retinoic acid receptor RXR-alpha (Homo sapiens), sequence (P19793 whole entry, looked up, the tested form may be a part): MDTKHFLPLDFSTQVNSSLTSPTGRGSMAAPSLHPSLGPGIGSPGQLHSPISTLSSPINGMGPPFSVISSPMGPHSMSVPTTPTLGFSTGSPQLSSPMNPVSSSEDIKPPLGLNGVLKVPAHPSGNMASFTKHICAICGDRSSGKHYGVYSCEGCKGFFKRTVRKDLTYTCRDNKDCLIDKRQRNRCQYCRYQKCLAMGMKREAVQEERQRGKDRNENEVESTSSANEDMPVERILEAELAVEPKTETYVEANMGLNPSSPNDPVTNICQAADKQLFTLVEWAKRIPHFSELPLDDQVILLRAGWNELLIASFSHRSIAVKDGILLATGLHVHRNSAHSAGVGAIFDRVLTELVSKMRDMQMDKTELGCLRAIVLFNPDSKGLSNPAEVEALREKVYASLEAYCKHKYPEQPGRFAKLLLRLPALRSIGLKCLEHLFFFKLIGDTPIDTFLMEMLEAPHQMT
human Vitamin D Receptor (VDR), VDR (gene 7421), sequence (P11473 whole entry, looked up, the tested form may be a part): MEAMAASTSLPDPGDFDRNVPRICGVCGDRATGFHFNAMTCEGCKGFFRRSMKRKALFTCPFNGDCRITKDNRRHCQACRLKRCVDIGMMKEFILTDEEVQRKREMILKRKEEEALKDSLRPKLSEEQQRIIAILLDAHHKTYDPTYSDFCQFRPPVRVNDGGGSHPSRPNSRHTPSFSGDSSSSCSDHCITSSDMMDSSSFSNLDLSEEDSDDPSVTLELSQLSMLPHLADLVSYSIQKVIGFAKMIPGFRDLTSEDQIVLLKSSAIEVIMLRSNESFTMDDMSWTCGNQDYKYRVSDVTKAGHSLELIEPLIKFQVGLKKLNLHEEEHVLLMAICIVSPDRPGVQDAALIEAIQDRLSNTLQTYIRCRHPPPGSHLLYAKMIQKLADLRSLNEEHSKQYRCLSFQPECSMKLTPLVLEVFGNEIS
human Retinoid X Receptor beta (RXRb), RXRB (gene 6257), sequence (P28702 whole entry, looked up, the tested form may be a part): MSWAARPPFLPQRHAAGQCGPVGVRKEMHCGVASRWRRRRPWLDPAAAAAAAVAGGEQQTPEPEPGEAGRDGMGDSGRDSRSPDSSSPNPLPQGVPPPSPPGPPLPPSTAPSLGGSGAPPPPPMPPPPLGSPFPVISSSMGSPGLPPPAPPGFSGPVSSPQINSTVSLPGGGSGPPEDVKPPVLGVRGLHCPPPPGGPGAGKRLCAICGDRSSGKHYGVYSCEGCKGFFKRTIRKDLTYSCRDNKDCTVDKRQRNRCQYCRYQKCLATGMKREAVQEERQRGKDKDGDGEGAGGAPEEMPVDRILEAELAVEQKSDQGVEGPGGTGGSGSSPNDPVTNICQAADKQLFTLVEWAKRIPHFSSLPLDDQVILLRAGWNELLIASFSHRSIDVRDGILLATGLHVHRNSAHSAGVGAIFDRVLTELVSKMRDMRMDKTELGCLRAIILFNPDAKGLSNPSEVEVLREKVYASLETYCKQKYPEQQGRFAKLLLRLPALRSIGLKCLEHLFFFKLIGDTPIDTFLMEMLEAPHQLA
E-selectin (Homo sapiens), sequence (P16581 whole entry, looked up): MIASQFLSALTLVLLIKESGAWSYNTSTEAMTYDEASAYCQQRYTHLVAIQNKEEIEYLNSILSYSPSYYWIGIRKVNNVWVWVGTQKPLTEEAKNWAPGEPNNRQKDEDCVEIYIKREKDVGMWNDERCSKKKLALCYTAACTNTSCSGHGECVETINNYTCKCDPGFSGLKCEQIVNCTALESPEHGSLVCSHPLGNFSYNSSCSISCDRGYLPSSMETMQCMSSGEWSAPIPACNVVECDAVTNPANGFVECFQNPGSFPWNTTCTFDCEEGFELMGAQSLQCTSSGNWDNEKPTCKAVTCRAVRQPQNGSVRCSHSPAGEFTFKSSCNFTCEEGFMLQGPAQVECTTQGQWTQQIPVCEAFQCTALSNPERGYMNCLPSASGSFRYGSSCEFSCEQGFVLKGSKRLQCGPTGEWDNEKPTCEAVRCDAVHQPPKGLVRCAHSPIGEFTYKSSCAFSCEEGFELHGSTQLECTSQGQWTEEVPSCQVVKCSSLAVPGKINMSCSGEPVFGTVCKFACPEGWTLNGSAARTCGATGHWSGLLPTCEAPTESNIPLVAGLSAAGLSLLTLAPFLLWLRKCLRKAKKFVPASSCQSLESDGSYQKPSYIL

C[C@@H](Oc1ccc(Cl)cc1Cl)C(=O)O
inactive: [1] | [2] | [3]

CC(=O)[O][Hg][c]1ccccc1
inactive: [2]
active: [1] 14800 nM | [4] 3040 nM | [5] 2570 nM | [6] 964 nM | [7] 1030 nM | [8] 317 nM | [9] 6000 nM | [10] 2730 nM | [11] 146 nM | [12] 954 nM | [13] 1290 nM | [14] 1680 nM | [15] 1880 nM | [16] 3830 nM | [17] 1740 nM

CCN(CC)C(=O)Cl
inactive: [1]

CCC[CH2][Sn]([Cl])([Cl])[Cl]
inactive: [2]

CCOC(=O)Nc1cccc(OC(=O)Nc2ccccc2)c1
inactive: [2] | [3]

C[C@H]1CCCC(=O)CCC/C=C/c2cc(O)cc(O)c2C(=O)O1
active: [1] 9820 nM
inactive: [2]

Nc1cccc(Cl)c1
inactive: [1] | [2] | [3]

CC(C)OC(=O)Nc1ccccc1
inactive: [2]

ClC1(Cl)C2(Cl)C3(Cl)C4(Cl)C(Cl)(Cl)C5(Cl)C3(Cl)C1(Cl)C5(Cl)C24Cl (stereo not drawn)
not listed: [1] | [2] | [8] | [19]
inactive: all other assays above

CCOP(OCC)OCC
inactive: [1]

OCC(O)CCl (stereo not drawn)
inactive: [19] | [3]

CC(C)(OO)c1ccccc1
not listed: [2] | [18] | [19]
inactive: all other assays above

Cl/C=C/Cl
inactive: [1] | [2]

CC(C)CCCCCCOC(=O)c1ccccc1C(=O)OCCCCCCC(C)C
not listed: [1] | [2] | [8] | [18] | [19]
inactive: all other assays above

COc1cccc(C=O)c1
inactive: [3]

CC(C#N)CCC#N (stereo not drawn)
inactive: [1] | [2]

Cc1cc(=O)[nH]o1
inactive: [1]

COc1ccc(C=O)cc1
inactive: [19] | [3]

CN(C)P(=O)(N(C)C)N(C)C
inactive: [2]

O=C(O)CCC(F)(C(F)(F)F)C(F)(F)F
not listed: [1] | [2] | [3] | [8] | [12] | [18] | [19]
inactive: all other assays above

CC(C)c1ccc(CO)cc1
not listed: [18] | [19]
inactive: all other assays above

CCc1ccccc1N
inactive: [3]

ClC1=C(Cl)[C@]2(Cl)[C@H]3[C@H]([C@H]4C=C[C@H]3C4)[C@@]1(Cl)C2(Cl)Cl
active: [6] 3970 nM | [7] 748 nM | [11] 7550 nM | [12] 13600 nM | [13] 7170 nM
not listed: [1] | [8] | [18] | [19]
inactive: all other assays above

CCCCCCCCC(=O)NCc1ccc(O)c(OC)c1
active: [7] 3970 nM | [14] 20000 nM
not listed: [1] | [2] | [8] | [19]
inactive: all other assays above

Nc1ccc(N=Nc2ccc(-c3ccc(N=Nc4c(S(=O)(=O)O)cc5cc(S(=O)(=O)O)c(N=Nc6ccccc6)c(O)c5c4N)cc3)cc2)c(N)c1
inactive: [1] | [3]

COc1ccc(OC)c(C=O)c1
inactive: [1] | [2] | [3]

CCOP(=O)(CN(CCO)CCO)OCC
inactive: [1] | [2] | [3]

COP(=O)(OC)OC
inactive: [2] | [3]

Fc1ccc(C2(Cn3cncn3)OC2c2ccccc2Cl)cc1 (stereo not drawn)
inactive: [19] | [3]

N#CN=C(N)N
inactive: [19] | [3]

COC(=O)c1sccc1S(=O)(=O)NC(=O)Nc1nc(C)nc(OC)n1
not listed: [2] | [3] | [8] | [19]
inactive: all other assays above

CC(=[OH+])/C=C(/C)[O-].CC(=[OH+])/C=C(/C)[O-].CC(=[OH+])/C=C(/C)[O-].[Fe]
inactive: [2]

Clc1ccc(C2(Cn3cncn3)CC(Br)CO2)c(Cl)c1 (stereo not drawn)
inactive: [2] | [3]
